# Inconclusive results are not listed. Activity calls are given as the source filed them. The call rests on the fitted dose curve; in most records, active means well fitted curve in the direction sought with a large enough effect; inconclusive means small, poorly fitted or top-dose-only effect, or another doubt; inactive means no such curve, though single readings can be large; an effect the other way counts as inactive or inconclusive.
# Target: Pyruvate kinase PKM (Homo sapiens) (UniProt P14618)
# Sequence (P14618 whole entry, looked up): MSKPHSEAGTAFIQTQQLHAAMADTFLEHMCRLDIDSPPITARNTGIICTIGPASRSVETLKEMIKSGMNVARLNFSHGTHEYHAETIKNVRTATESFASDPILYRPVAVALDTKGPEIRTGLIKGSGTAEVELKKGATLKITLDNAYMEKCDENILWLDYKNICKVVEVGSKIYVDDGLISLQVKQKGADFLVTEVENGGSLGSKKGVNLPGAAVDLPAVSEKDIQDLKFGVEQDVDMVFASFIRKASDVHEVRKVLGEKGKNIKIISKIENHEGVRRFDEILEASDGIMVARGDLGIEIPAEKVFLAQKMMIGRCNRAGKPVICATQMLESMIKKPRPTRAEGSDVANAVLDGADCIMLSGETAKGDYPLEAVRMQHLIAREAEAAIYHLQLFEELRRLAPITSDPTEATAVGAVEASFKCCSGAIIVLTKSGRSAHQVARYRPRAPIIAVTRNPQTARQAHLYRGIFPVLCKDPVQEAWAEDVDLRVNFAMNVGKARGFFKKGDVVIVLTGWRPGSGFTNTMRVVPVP
# Test: qHTS Assay for Inhibitors of Human Muscle Pyruvate Kinase (AID 958)
# Conditions: purified human PKM enzyme activity; series mostly up to 57.5 µM; activity change, negative = inhibition: at the top concentration
# Protocol: NIH Molecular Libraries Screening Centers Network [MLSCN]
# NIH Chemical Genomics Center [NCGC]
# Wael M. Rabeh, Lyudmila Nedyalkova and Hee-Wan Park [Structural Genomics Consortium, 100 College St. Toronto, Ontario, Canada]
# Human pyruvate kinase muscle 2 enzyme was supplied as a highly purified (>95% pure) preparation by the Structural Genomics Consortium in Toronto (Ontario, Canada) and was assayed for its ability to generate ATP from ADP using phosphoenolpyruvate (PEP) as a substrate. ATP generation was detected in a coupled reaction by luciferase-mediated luminescence, an ATP-dependent process. Pyruvate kinase substrates, PEP and ADP, were present in the assay at Km and approximately […]-fold below Km respectively. The enzyme was assayed at an intermediate level of activity to screen for inhibitors and activators.
# NCGC Assay Protocol Summary:
# Three uL of substrate mix (final concentration, 50 mM imidazole pH 7.2, 50 mM KCl, 7 mM MgCl2, 0.5 mM PEP, 0.1 mM ADP, 0.01% Tween 20, 0.05% BSA) was dispensed into 1536 well plates. 23 nL of compound were delivered by a pin tool and 1 uL of enzyme mix (final concentration, 0.1 nM pyruvate kinase, 50 mM imidazole pH 7.2, 0.05% BSA) was added. Plates were incubated at room temperature for 1 hour. Two uL of detection and kinase stop mix (PKLight, Cambrex) was added, the plates centrifuged, and luminescence read by a ViewLux (Perkin Elmer) at 5 second exposure/plate. Data were normalized to the uninhibited and AC100 inhibition (no enzyme or 110 uM N-methyl-2,3-diphenyl-1,2,4-thiadiazol-5-imine; CID: 682802; LOPAC-S-4063). To monitor activation, 0.3 nM pyruvate kinase was included in one control column.
Compound,"activity change, negative = inhibition",Potency
Oc1cc2c(cc1O)CN(C(=S)NCCc1ccc(Cl)cc1)CCC2,47.3% (inactive),–
COc1ccc(/C=C/C(=O)Nc2ccccc2C(=O)O)cc1OC,–,20 µM (active)
CN=c1nc(-c2ccccc2)n(-c2ccccc2)s1,–,25.1 µM (active)
Cc1ccc(O)c(N=Nc2ccccc2)n1,–,6.31 µM (active)

# Target: Pyruvate kinase (Leishmania mexicana) (UniProt Q27686)
# Sequence (Q27686 2-499 E452W): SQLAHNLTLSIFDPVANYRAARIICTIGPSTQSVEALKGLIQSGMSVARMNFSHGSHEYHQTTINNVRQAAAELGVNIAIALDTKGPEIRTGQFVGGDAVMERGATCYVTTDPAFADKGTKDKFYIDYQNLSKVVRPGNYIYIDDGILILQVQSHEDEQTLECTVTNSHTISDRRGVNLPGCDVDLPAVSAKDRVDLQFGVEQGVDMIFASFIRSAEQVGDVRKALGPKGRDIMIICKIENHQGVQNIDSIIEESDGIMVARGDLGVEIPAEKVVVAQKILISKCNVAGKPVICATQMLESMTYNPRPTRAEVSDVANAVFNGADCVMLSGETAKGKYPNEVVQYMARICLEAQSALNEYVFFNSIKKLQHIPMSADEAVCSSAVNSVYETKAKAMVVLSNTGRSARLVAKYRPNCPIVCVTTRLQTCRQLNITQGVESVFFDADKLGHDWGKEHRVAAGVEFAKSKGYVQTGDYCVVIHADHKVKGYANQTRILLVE
# Test: qHTS Validation Assay for Activators of Leishmania Mexicana Pyruvate Kinase (AID 959)
# Conditions: purified L. mexicana pyruvate kinase, enzyme activity; series mostly up to 57.5 µM; activity change, positive = activation: at the top concentration
# Outline: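 Substrate mix (0.5 mM PEP, 0.1 mM ADP, 7 mM MgCl2, 50 mM KCl, pH 7.2 imidazole) received compound by pin tool, then 0.2 nM LmPYK E451W. After 1 h at room temperature, PKLight was added and luminescence measured.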
Compound,"activity change, positive = activation",Potency
CN1CCc2cc(NC(=O)Nc3cccnc3)ccc21,-61.2% (inactive),–
O=C(Nc1cccc(C(=O)Nc2ccc(S(=O)(=O)O)c3cc(S(=O)(=O)O)cc(S(=O)(=O)O)c23)c1)Nc1cccc(C(=O)Nc2ccc(S(=O)(=O)O)c3cc(S(=O)(=O)O)cc(S(=O)(=O)O)c23)c1,–,0.398 µM (active)
COc1ccc(/C=C/C(=O)Nc2ccccc2C(=O)O)cc1OC,-90% (inactive),–
O=C(Nc1ccccc1)c1cc([N+](=O)[O-])ccc1Cl,-33.5% (inactive),–
CN=c1nc(-c2ccccc2)n(-c2ccccc2)s1,-99.4% (inactive),–
Cc1ccc(O)c(N=Nc2ccccc2)n1,-108% (inactive),–
Cc1cc(NC(=O)Nc2ccc3c(ccn3C)c2)sn1,-54.4% (inactive),–
NC(N)=NC(=O)c1nc(Cl)c(N2CCCCCC2)nc1N,-34.1% (inactive),–

# From PubChem BioAssay (NCATS)
